The target of experiment [1] is Nuclear receptor subfamily 1 group I member 2 (Rattus norvegicus) (UniProt Q9R1A7). Put plainly: Rat pregnane X receptor (rPXR) activation by small molecules, qHTS assay (AID 1346983). Further: nearly all actives have a fitted effect of over 20% in size. Further: potency means the concentration at half of the fitted maximal effect. The conditions noted are these: rPXR luciferase reporter cells, One-Glo luminescence, 24 h; max activation: active compounds read high. The procedure, abridged: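 Luminescent readout (One-Glo luciferase, 30 min room temperature) followed 24 hr compound treatment at 37 C of rPXR cells plated 2,000 per well and preincubated 5hr; qHTS format with compounds delivered in DMSO.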
Nuclear receptor subfamily 1 group I member 2 (Rattus norvegicus), sequence (Q9R1A7 whole entry, looked up): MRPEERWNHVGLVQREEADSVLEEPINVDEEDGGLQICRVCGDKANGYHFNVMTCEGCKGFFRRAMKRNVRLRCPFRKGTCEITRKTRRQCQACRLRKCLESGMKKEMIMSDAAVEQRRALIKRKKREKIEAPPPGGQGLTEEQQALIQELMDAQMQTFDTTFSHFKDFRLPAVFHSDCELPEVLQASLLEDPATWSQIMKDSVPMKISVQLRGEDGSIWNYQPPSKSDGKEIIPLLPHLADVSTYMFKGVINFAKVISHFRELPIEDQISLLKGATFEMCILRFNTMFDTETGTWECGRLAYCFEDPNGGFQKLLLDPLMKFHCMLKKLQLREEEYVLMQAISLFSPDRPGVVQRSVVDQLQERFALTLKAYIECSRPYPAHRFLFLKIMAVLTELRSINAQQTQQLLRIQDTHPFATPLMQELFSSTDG
In general terms: In qHTS, concentration-response curves come from the screen itself.

In experiment [2] the target is Nuclear receptor subfamily 1 group I member 2 (Homo sapiens) (UniProt O75469). Kind of experiment: Human pregnane X receptor (PXR) activation by small molecules, qHTS assay (AID 1346985). Further: nearly all actives have a fitted effect of over 40% in size. Further: potency means the concentration at half of the fitted maximal effect. The procedure, abridged: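 DPX-2 cells (HepG2 co-transfected with a PXR response element and a CYP3A4-promoter luciferase construct) were seeded at 2,000 per well, rested 5 hr at 37C, then exposed to DMSO-dissolved compounds for 24 hr. Activation was read as luciferase luminescence.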

The target is the same in experiment [3]. Put plainly: CYP3A4 induction through human pregnane X receptor (PXR) by small molecules, qHTS assay (AID 1346984). Further: nearly all actives have a fitted effect of over 40% in size. Further: potency means the concentration at half of the fitted maximal effect. The gist of the method:
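After 24 h at 37C with compound, DPX-2 cells (HepG2, co-transfected PXR response element and CYP3A4 promoter-luciferase) got 3uM final P450-Glo Luciferin-IPA for 3 h; One-Glo luminescence followed.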

Experiment [4] has as its target Voltage-gated inwardly rectifying potassium channel KCNH2 (Homo sapiens) (UniProt Q12809). Put plainly: Human Ether-a-go-go-Related Gene (hERG) channel small molecule antagonists: fluorescence cell-based qHTS assay (AID 1671200). Further: nearly all actives have a fitted effect of over 50% in size. Further: potency means the concentration at half of the fitted maximal effect.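 On activity change, negative = inhibition: hERG-expressing U2OS cells given a thallium stimulus after FluxOR II dye loading; series mostly up to about 77 µM.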 The procedure, abridged:
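Channel function was assessed by thallium flux. Cells seeded the previous day and kept at 37 C took up FluxOR II dye over 1 h in the dark at room temperature, then sat another 10 min before stimulation.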
Background: The hERG channel carries a current that helps repolarise heart muscle cells.

The target of experiment [5] is Cytochrome P450 2D6 (Homo sapiens) (UniProt P10635). Put plainly: Cytochrome P450 Family 2 Subfamily D Member 6 (CYP2D6) small molecule antagonists: luciferase reporter qHTS assay (AID 1671196). Further: nearly all actives have a fitted effect of over 50% in size. Further: potency means the concentration at half of the fitted maximal effect. On activity change, negative = inhibition: series mostly up to about 120 µM. The gist of the method: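 Chemicals tested for interference with CYP2D6 activity; proluciferin substrate, NADPH regeneration, 1 h at room temperature, luminescent detection.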
Cytochrome P450 2D6 (Homo sapiens), sequence (P10635 whole entry, looked up): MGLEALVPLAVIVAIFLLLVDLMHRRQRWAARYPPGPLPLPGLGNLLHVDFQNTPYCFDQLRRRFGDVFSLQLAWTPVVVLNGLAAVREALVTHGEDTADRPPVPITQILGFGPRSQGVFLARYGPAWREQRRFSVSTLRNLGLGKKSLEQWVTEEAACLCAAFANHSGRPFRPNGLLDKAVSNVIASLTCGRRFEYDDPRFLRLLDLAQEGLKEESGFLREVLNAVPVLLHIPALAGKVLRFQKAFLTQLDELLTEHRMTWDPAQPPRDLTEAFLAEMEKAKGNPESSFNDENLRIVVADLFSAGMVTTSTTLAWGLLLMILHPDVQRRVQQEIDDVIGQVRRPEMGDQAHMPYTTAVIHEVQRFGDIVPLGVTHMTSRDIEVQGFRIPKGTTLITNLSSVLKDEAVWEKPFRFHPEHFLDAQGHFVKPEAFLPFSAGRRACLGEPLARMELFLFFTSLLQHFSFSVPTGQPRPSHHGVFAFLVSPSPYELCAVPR
A general note: A reporter such as luciferase makes a cellular process visible.

The target in experiment [6] is Cytochrome P450 2C19 (Homo sapiens) (UniProt P33261). Put plainly: Cytochrome P450 Family 2 Subfamily C Member 19 (CYP2C19) small molecule antagonists: luciferase reporter qHTS assay (AID 1671197). Further: nearly all actives have a fitted effect of over 65% in size. Further: potency means the concentration at half of the fitted maximal effect. On activity change, negative = inhibition: series mostly up to about 120 µM. The procedure, abridged: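 P450-Glo CYP2C19 screening system; proluciferin substrate; DMSO compound stocks; 10 min RT preincubation; NADPH regeneration, 1 h at 37C; luciferin detection reagent, 20 min RT; luminescence as RLU.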
Cytochrome P450 2C19 (Homo sapiens), sequence (P33261 whole entry, looked up): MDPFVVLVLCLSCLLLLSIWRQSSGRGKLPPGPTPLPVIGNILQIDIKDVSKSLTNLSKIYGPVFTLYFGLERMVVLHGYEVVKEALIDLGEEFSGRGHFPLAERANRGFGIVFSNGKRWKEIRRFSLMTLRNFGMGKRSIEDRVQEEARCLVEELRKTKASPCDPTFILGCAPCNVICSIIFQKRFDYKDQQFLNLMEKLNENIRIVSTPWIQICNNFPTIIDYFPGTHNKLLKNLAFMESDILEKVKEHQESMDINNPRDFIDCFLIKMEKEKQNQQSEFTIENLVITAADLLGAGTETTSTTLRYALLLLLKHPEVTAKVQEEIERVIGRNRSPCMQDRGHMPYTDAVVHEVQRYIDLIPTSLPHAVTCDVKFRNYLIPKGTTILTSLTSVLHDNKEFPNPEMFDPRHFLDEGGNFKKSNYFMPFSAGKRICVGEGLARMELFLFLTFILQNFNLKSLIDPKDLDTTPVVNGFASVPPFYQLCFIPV

For experiment [7], the target named is Cytochrome P450 2C9 (Homo sapiens) (UniProt P11712). Put plainly: Cytochrome P450 Family 2 Subfamily C Member 9 (CYP2C9) small molecule antagonists: luciferase reporter qHTS assay (AID 1671198). Further: nearly all actives have a fitted effect of over 50% in size. Further: potency means the concentration at half of the fitted maximal effect. On activity change, negative = inhibition: series mostly up to about 120 µM. The procedure, abridged: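 Enzyme-substrate mix preincubated with compound 10 min at room temperature; reaction started with NADPH regeneration solution, 1 h 37C. Luminescent luciferin product read after 20 min detection reagent.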
Cytochrome P450 2C9 (Homo sapiens), sequence (P11712 whole entry, looked up): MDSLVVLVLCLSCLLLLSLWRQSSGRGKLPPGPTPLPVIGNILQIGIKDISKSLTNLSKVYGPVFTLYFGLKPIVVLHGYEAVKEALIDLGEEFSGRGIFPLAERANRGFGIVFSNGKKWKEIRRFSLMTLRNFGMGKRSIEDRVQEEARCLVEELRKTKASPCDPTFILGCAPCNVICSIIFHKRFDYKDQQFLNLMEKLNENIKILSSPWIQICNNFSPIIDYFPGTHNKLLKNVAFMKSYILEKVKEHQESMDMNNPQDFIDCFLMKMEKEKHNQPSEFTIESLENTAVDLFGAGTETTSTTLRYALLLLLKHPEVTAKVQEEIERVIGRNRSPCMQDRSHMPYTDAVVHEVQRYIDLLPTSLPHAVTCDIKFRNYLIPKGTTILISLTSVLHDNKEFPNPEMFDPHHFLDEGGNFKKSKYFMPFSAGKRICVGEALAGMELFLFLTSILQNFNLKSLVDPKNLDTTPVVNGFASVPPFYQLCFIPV

For experiment [8], the target named is Cytochrome P450 1A2 (Homo sapiens) (UniProt P05177). Kind of experiment: Cytochrome P450 Family 1 Subfamily A Member 2 (CYP1A2) small molecule antagonists: luciferase reporter qHTS assay (AID 1671199). Further: nearly all actives have a fitted effect of over 50% in size. Further: potency means the concentration at half of the fitted maximal effect. On activity change, negative = inhibition: series mostly up to about 120 µM. The procedure, abridged:
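Read-out is luminescence from luciferin detection reagent (20 min) proportional to CYP1A2 activity; compounds in DMSO preincubated 10 min with enzyme and proluciferin substrate, then NADPH regeneration solution, 1 h, room temperature.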

Experiment [9] addresses Cytochrome P450 3A4 (Homo sapiens) (UniProt P08684). Put plainly: Cytochrome P450 Family 3 Subfamily A Member 4 (CYP3A4) small molecule antagonists: luciferase reporter qHTS assay (AID 1671201). The procedure, abridged: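 Compounds in DMSO were pin-transferred onto CYP3A4 enzyme-substrate mix and held 10 min at room temperature. NADPH regenerating solution started the reaction for 1 h; luciferin detection reagent stopped it, and luminescence was read after 20 min.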

Each structure is given as a SMILES string. Inconclusive results are not listed. Active and inactive are the calls of the source. The call rests on the fitted dose curve; in most records, active means well fitted curve in the direction sought with a large enough effect in the repeat runs; inconclusive means weak or mixed curves; inactive means no such curve, though single readings can be large; an effect the other way counts as inactive or inconclusive. Positions of bridges follow the written chain, without caps; N, C: chain ends. Non-standard residues stand in square brackets, D forms with d. Residues, ends and D or L forms follow the SMILES beside them. *: point of attachment. Dab(CH2SO3H) = N[C@@H](CCNCS(=O)(=O)O)C(=O)O; X3 = CC[C@@H](C)CCCCC(=O)*; Dab = NCC[C@H](N)C(=O)O
On the % scale 0 is the no-effect control and ±100 the full control effect.

Voltage-gated inwardly rectifying potassium channel KCNH2 (Homo sapiens), sequence (Q12809 whole entry, looked up): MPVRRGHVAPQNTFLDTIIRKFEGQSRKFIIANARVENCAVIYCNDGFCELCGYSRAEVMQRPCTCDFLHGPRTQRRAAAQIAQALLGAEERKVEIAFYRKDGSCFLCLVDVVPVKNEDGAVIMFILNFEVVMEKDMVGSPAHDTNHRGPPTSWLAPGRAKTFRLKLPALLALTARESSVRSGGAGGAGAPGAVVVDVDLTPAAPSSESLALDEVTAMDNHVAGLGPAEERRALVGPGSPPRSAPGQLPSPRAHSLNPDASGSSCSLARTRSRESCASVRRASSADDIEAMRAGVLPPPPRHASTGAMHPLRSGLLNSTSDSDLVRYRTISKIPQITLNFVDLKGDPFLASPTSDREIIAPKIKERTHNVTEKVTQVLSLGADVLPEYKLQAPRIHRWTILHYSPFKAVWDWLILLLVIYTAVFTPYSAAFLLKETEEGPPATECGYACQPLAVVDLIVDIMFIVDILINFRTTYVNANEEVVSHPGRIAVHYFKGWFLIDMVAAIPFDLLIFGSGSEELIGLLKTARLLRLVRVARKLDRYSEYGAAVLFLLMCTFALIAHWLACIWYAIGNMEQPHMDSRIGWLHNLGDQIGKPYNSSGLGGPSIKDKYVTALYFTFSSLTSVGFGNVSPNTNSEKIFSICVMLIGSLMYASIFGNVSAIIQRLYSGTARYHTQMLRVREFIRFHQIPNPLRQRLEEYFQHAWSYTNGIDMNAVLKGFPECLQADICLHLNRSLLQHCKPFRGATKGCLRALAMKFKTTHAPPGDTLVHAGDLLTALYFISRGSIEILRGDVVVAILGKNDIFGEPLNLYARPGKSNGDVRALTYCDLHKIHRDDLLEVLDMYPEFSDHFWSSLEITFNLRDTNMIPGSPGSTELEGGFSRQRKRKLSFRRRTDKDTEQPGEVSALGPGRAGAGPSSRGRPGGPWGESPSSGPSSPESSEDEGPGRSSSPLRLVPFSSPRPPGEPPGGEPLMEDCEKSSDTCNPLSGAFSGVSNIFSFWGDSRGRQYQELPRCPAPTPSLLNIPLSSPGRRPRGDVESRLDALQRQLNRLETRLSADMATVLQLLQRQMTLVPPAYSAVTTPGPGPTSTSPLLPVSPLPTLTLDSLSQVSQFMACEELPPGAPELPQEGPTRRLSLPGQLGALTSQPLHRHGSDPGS
Cytochrome P450 1A2 (Homo sapiens), sequence (P05177 whole entry, looked up): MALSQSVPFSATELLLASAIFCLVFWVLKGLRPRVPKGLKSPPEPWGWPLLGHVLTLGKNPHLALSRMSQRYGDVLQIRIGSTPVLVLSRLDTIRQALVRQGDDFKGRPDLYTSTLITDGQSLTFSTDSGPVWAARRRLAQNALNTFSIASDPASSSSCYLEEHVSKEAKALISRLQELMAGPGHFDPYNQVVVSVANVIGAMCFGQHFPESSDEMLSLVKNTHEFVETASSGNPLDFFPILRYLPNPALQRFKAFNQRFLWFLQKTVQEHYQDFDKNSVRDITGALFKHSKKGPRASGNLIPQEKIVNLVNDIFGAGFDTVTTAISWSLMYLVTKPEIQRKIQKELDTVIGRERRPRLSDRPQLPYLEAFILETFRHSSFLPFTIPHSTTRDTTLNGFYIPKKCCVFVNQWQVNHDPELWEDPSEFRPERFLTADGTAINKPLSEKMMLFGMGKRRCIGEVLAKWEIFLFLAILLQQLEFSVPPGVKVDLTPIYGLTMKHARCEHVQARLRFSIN
Cytochrome P450 3A4 (Homo sapiens), sequence (P08684 whole entry, looked up): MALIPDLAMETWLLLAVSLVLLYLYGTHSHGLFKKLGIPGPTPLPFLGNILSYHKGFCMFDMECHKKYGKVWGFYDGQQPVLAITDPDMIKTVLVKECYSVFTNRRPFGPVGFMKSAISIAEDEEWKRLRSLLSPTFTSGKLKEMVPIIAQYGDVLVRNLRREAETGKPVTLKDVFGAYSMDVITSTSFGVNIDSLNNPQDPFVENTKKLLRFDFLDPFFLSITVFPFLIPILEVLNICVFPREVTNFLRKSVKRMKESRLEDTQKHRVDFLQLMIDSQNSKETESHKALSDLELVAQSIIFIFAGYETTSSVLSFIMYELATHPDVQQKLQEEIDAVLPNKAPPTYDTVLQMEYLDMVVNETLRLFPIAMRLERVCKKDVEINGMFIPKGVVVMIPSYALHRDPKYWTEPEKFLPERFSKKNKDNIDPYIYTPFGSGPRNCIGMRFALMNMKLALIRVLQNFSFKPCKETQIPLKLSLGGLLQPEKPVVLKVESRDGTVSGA

Regarding `OCl`, in [1], the max activation is 0.862% (inactive). Also, the Potency result in experiment [2] is “inactive”.
As for `Cc1cccc(C)c1NC(=O)C1CCCCN1C` (stereo not drawn), in experiment [1], the max activation is -1.93% (inactive). The Potency entry in experiment [2] is “inactive”.
The like results for `CC(C)(O/N=C(\C(=O)N[C@@H]1C(=O)N2C(C(=O)[O-])=C(C[n+]3ccccc3)CS[C@H]12)c1csc(N)n1)C(=O)O` were, in that order, 0.831% (inactive) and “inactive”.
As to `O=C(O)CCCC/C=C(\c1ccccc1)c1cccnc1`, the Potency entry in experiment [3] and in experiment [2] was “inactive” throughout.
Take `CC[C@@H](C)CCCCC(=O)N[C@@H](CCNCS(=O)(=O)O)C(=O)N[C@H](C(=O)N[C@@H](CCNCS(=O)(=O)O)C(=O)N[C@H]1CCNC(=O)[C@H]([C@@H](C)O)NC(=O)[C@H](CCNCS(=O)(=O)O)NC(=O)[C@H](CCNCS(=O)(=O)O)NC(=O)[C@H](CC(C)C)NC(=O)[C@@H](CC(C)C)NC(=O)[C@H](CCNCS(=O)(=O)O)NC1=O)[C@@H](C)O` (X3-[Dab(CH2SO3H)]T[Dab(CH2SO3H)][Dab][Dab(CH2SO3H)][dL]L[Dab(CH2SO3H)][Dab(CH2SO3H)]T; lactam 4-C): the max activation in experiment [1] is -6.38% (inactive). Further, the Potency result in experiment [2] was “inactive”.
In the case of `CC(C)OC(=O)Nc1ccc2nc(-c3cscn3)[nH]c2c1`, the values for the Potency in experiment [1] and in experiment [2] were 8.91 µM (active) and 5.01 µM (active), respectively.
`CN1CCN(CCCN2c3ccccc3Sc3ccc(C(F)(F)F)cc32)CC1`: the max activation in experiment [1] is -11.2% (inactive). The Potency in [4] is 2.68 µM (active).
Regarding `CC(C)NCC1CCc2cc(CO)c([N+](=O)[O-])cc2N1` (stereo not drawn), the max activation in experiment [1] was -0.344% (inactive). For the same compound, the Potency result in experiment [2] was “inactive”.
For `C[S+](C)CCC(N)C(=O)O` (stereo not drawn), in that order: -3.19% (inactive) and “inactive”.
With `C(=C\c1ccncc1)/c1ccccc1`, the Potency result in experiment [3] and in experiment [2] was “inactive” in each case.
As to `O=C1CC[C@@H](C(=O)N[C@H]2C[C@@H]2c2ccccc2)N1`, the Potency entry in [3] and in experiment [2] was “inactive” each time.
With `Cc1cnc(C(=O)O)c[n+]1[O-]`, the Potency entry in [3] and in experiment [2] was “inactive” throughout.
As to `CO[C@H](C(=O)[C@@H](O)[C@@H](C)O)C1Cc2cc3cc(O[C@H]4C[C@@H](O[C@H]5C[C@@H](O)[C@H](O)[C@@H](C)O5)[C@@H](O)[C@@H](C)O4)c(C)c(O)c3c(O)c2C(=O)[C@H]1O[C@H]1C[C@@H](O[C@H]2C[C@@H](O[C@H]3C[C@](C)(O)[C@H](O)[C@@H](C)O3)[C@H](O)[C@@H](C)O2)[C@H](O)[C@@H](C)O1` (stereo partly drawn), the max activation in experiment [1] is -17.7% (inactive). Further, the Potency entry in experiment [2] is “inactive”.
Consider `O=c1[nH]c(=O)n([C@H]2C[C@H](O)[C@@H](CO)O2)cc1/C=C/Br`, for which, in experiment [1], the max activation is -6.99% (inactive). Further, the Potency result in experiment [2] was “inactive”.
In the case of `CO/N=C(\C(=O)N[C@@H]1C(=O)N2C(C(=O)[O-])=C(C[n+]3cccc4c3CCC4)CS[C@H]12)c1csc(N)n1`, the Potency result in [3] and in experiment [2] was “inactive” each time.
For the compound `CC/C=C\C/C=C\C/C=C\C/C=C\C/C=C\CCCC(=O)O`, the Potency result in [2] was “inactive”.
Turning to `O=C(Nc1ccccc1)c1cc(Cl)ccc1O`, the Potency in [5] is 39.9 µM (active); in experiment [6], 35.6 µM (active); in [7], 17.8 µM (active); in experiment [8] it was 12.6 µM (active). Moreover, in experiment [4], the Potency entry was “inactive”.
Take `Oc1cccc2c(O)cccc12`: the Potency was 39.9 µM (active) in experiment [5], 17.8 µM (active) in experiment [6], 22.4 µM (active) in experiment [7] and 22.4 µM (active) in experiment [8]. The Potency entry in experiment [4] is “inactive”.
For `FC(F)(F)C(F)(F)C(F)(F)C(F)(F)C(F)(F)F`, the Potency result in [3] and in [2] was “inactive” throughout.
Consider `O=C(O)c1cc(=O)c2c3nc4ccccc4oc-3cc(=O)c2[nH]1`, for which the Potency entry in experiment [3] and in experiment [2] was “inactive” each time.
For `O=C1CCC(=O)N1`, the Potency result in experiment [5], in experiment [6], in experiment [7], in experiment [8], in experiment [4] and in [9] was “inactive” in each case.
Turning to `COC1=C(OC)C(=O)C(C/C=C(\C)CC/C=C(\C)CC/C=C(\C)CC/C=C(\C)CC/C=C(\C)CC/C=C(\C)CC/C=C(\C)CC/C=C(\C)CC/C=C(\C)CCC=C(C)C)=C(C)C1=O`, the Potency entry in experiment [2] is “inactive”.
Take `c1ccc(-c2ccc(C(c3ccccc3)n3ccnc3)cc2)cc1` (stereo not drawn): the Potency in experiment [5] was 1.55 µM (active); in experiment [6] it was 0.617 µM (active); in experiment [7], 0.219 µM (active); in [8], 5.49 µM (active); in [4] it was 7.56 µM (active).
For the compound `CC(=O)[C@]1(O)Cc2c(O)c3c(c(O)c2[C@@H](O[C@H]2C[C@H](N)[C@H](O)[C@H](C)O2)C1)C(=O)c1ccccc1C3=O`, the Potency entry in [3], in experiment [2] and in [4] was “inactive” each time.
In the case of `O=C(O)C[C@H](O)C[C@H](O)/C=C/c1c(C2CC2)nc2ccccc2c1-c1ccc(F)cc1`, the Potency in experiment [3] is 14.1 µM (active). Besides, the Potency entry in [2] is “inactive”. For the same compound, the activity change, negative = inhibition in [5] is -0.811% [at 23.6 µM] (inactive); in experiment [8] it was -11.8% [at 23.6 µM] (inactive); in experiment [4], 2.63% [at 15.8 µM] (inactive); in experiment [9] it was -3.86% [at 23.6 µM] (inactive).
For `N[C@H](C(=O)O)[C@@H]1CC(Cl)=NO1`, the Potency result in [3] and in experiment [2] was “inactive” in each case.
